From PubChem BioAssay AID1224904 (Broad Institute, 2016)
About 290 (0.78%) of roughly 37,000 compounds were called active. Another 10% or so got no clear call; they are omitted.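 The calls were made as follows: active = mean inhibition of at least 10% in the main channel, exceeding the control channel by a set limit; inconclusive = inhibition of 10% or more but channel gap under a set limit; inactive = mean inhibition below 10%.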 The full list was thinned out, with actives kept by preference.

Assay: DUX4 transcriptional activity inhibition in cells – 293T cells, Gaussia and Italica luciferase, primary screen (AID 1224904);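 as to activity change, negative = inhibition: 0% = median of neutral control wells and -100% = median of positive control wells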
Details: 293T-iDUX4 ZSCAN4-Gaussia luciferase reporter, 24 h, stronger effect = lower value, concentration not given here; for Gaussia minus Italica difference: measured here: selective DUX4 reporter inhibition
[1] = measured here: Italica tet-on control reporter

SMILES	activity change, negative = inhibition	activity change, negative = inhibition [1]	Gaussia minus Italica difference
CC(C)NC(=O)N1[C@H](CO)[C@H](c2ccccc2)C12CN(C(=O)Cc1cccnc1)C2	1.09% (inactive)	5.85%	-4.76%
COc1ccc(NC(=O)N2C[C@H](O)COC[C@@H]3O[C@@H](CC(=O)NCc4ccccc4OC)CC[C@H]32)cc1	2.52% (inactive)	3.01%	-0.496%
CCCNC(=O)N1[C@H](CO)[C@@H]2c3ccccc3N(C(=O)C3CCOCC3)C[C@@H]21	-1.95% (inactive)	-0.682%	-1.27%
O=C(NCC(F)(F)F)[C@H]1[C@H](CO)[C@H]2Cn3c(ccc(-c4ccncc4)c3=O)[C@H]2N1Cc1ccncc1	5.89% (inactive)	-1.87%	7.77%
CCCNC(=O)N(C)C[C@H]1Oc2ncc(-c3ccc(C(=O)N(C)C)cc3)cc2C(=O)N([C@@H](C)CO)C[C@@H]1C	-0.44% (inactive)	5.7%	-6.14%
O=C(C[C@@H]1CC[C@H]2[C@@H](COC[C@@H](O)CN2Cc2nccs2)O1)NCc1ccc(-c2ccccc2)cc1	-5.3% (inactive)	-11.9%	6.63%
CCCC#Cc1ccc([C@@H]2[C@@H](C#N)N(C(=O)C3CCC3)[C@H]2CO)cc1	0.61% (inactive)	1.62%	-1.01%
C[C@H](NC(=O)C[C@@H]1CC[C@@H]2[C@H](COC[C@@H](O)CN2Cc2cc(F)ccc2F)O1)c1ccccc1	0.118% (inactive)	1.93%	-1.81%
C/C=C/c1ccc([C@H]2[C@@H](CO)N(S(C)(=O)=O)[C@@H]2CN(C)C(=O)CC)cc1	-5.98% (inactive)	-3.34%	-2.63%
CNC(=O)C[C@@H]1CC[C@H]2[C@H](COc3ccc(NC(=O)C4CC4)cc3C(=O)N2C)O1	2.13% (inactive)	-0.014%	2.15%
O=C(Cc1ccncc1)N1C[C@@H]2N[C@H](C1)C2c1ccc(-c2ccc(F)cc2)cc1 (some centres not stated)	-3.63% (inactive)	1.35%	-4.98%
CO[C@H]1CN(C)C(=O)c2ccc(NC(=O)Nc3ccccc3)cc2OC[C@@H](C)N(C(=O)CC2CC2)C[C@@H]1C	-6.56% (inactive)	5.38%	-11.9%
CC(C)[C@@H]1COCc2cnnn2CCC[C@H](C)C(=O)N1	-1.36% (inactive)	-1.01%	-0.347%
C[C@H](O)C#Cc1ccc([C@@H]2[C@H](CO)N3CCCCN(CC4CC4)C[C@@H]23)cc1	4.25% (inactive)	9.01%	-4.76%
N#C[C@H]1[C@@H](c2ccc(-c3ccccc3F)cc2)[C@H](CO)N1C(=O)c1ccccn1	2.62% (inactive)	1.69%	0.933%
CC=Cc1ccc2n(c1=O)C[C@@H]1[C@@H](CO)[C@H](C(=O)NCCCN3CCOCC3)[C@H]2N1Cc1cocn1 (mixture of isomers)	-1.75% (inactive)	4.32%	-6.07%
O=C1N[C@H](c2ccccc2)COCc2cn(nn2)CC[C@@H]1Cc1ccc(Cl)cc1	-6.57% (inactive)	-14.5%	7.94%
CN1C(=O)c2cc(NC(=O)c3ccc(F)cc3)ccc2OC[C@H]2O[C@H](CC(=O)N3CCOCC3)CC[C@@H]21	1.69% (inactive)	-7.81%	9.5%
CC=Cc1ccc2n(c1=O)C[C@@H]1[C@@H](CO)[C@H](C(=O)N(C)C)N(CC3CCOCC3)[C@H]21 (mixture of isomers)	3.1% (inactive)	6.26%	-3.17%
COc1ccc2c3c(n(C)c2c1)[C@@H](CO)N(C(=O)c1ccccn1)CC31CN(C)C1	15.3% (inactive)	6.61%	8.66%
COc1cccc(C(=O)Nc2ccc3c(c2)C(=O)N(C)[C@H]2CC[C@@H](CC(=O)N[C@H](C)c4ccccc4)O[C@H]2CO3)c1	-1.13% (inactive)	0.375%	-1.51%
O=C(C1CCCCC1)N1CC(=O)N2[C@H](CO)[C@@H](c3ccc(-c4ccccc4F)cc3)[C@@H]2C1	-8.07% (inactive)	-1.6%	-6.47%
C[C@@H]1CN([C@@H](C)CO)C(=O)c2c(c3ccccc3n2C)-c2ccccc2CO[C@@H]1CN(C)S(=O)(=O)CC(F)(F)F	18.5% (inactive)	1.21%	17.3%
CCCNC(=O)N1C[C@@H](O)COC[C@H]2O[C@H](CC(=O)N3CCC(Cc4ccccc4)CC3)CC[C@@H]21	-2.96% (inactive)	-2.25%	-0.719%
C[C@@H]1CN([C@@H](C)CO)C(=O)c2c(c3ccccc3n2C)-c2ccccc2CO[C@@H]1CN(C)Cc1cccc(C(=O)O)c1	7.37% (inactive)	5%	2.36%
CN1C(=O)c2cc(NS(=O)(=O)c3ccc(Cl)cc3)ccc2OC[C@H]2O[C@@H](CC(=O)O)CC[C@H]21	2.17% (inactive)	-0.461%	2.63%
CCC(=O)N1CC2(C1)[C@@H](c1ccccc1)[C@H](CO)N2CC1CCOCC1	-0.159% (inactive)	8.93%	-9.09%

SMILES	activity change, negative = inhibition	activity change, negative = inhibition [1]	Gaussia minus Italica difference
O=C(C1CCC1)N1CC2(C1)[C@H](c1ccccc1)[C@H](CO)N2Cc1nccs1	12.8% (inactive)	2.26%	10.6%
CS(=O)(=O)N1CCCCN2[C@H](CO)[C@H](c3ccc(-c4cccc(C#N)c4)cc3)[C@H]2C1	1.86% (inactive)	-1.58%	3.44%
CCCNC(=O)N1C[C@@H](O)COC[C@@H]2O[C@H](CC(=O)N3CCN(C)CC3)CC[C@H]21	1.94% (inactive)	0.769%	1.17%
COc1cccc(CNC(=O)[C@@H]2[C@@H](CO)[C@@H]3Cn4c(ccc(-c5ccncc5)c4=O)[C@H]2N3C(C)=O)c1	-3.74% (inactive)	-3.37%	-0.373%
CCCC(=O)Nc1ccc2c(c1)C(=O)N(C)[C@@H]1CC[C@H](CC(=O)NCCN3CCCCC3)O[C@@H]1CO2	-1.36% (inactive)	5.24%	-6.6%
COc1ccccc1C#Cc1ccc([C@H]2[C@H](CO)N3CCCCN(C(=O)C4CCC4)C[C@@H]23)cc1	-36.1% (active)	-8.62%	-27.4%
CO[C@H]1CN(C)C(=O)c2ccc(NS(C)(=O)=O)cc2OC[C@@H](C)N(Cc2ccccc2)C[C@@H]1C	3.45% (inactive)	1.74%	1.71%
C[C@@H](NC(=O)[C@@H]1[C@@H](CO)[C@@H]2Cn3c(ccc(C4=CCCCC4)c3=O)[C@@H]2N1C)c1ccccc1	3.54% (inactive)	1.39%	2.15%
COc1ccc(CNC(=O)C[C@H]2C[C@@H]3c4cc(NC(=O)NC5CCCC5)ccc4O[C@@H]3[C@H](CO)O2)cc1	8.81% (inactive)	6.85%	1.96%
C[C@@H]1CCCCO[C@H](CN(C)Cc2ccc(C(=O)Nc3ccccc3N)cc2)[C@H](C)CN([C@H](C)CO)C(=O)c2cc(N(C)C)ccc2O1	1.16% (inactive)	0.261%	0.898%
CCS(=O)(=O)N1Cc2cc(C(=O)N(C)C)nc(-c3cccc(-c4ccc(C#N)cc4)c3)c2[C@H]1CCO	0.897% (inactive)	2.65%	-1.75%
C[C@H](CO)N1C[C@H](C)[C@@H](CN(C)Cc2ccc(C(F)(F)F)cc2)OCc2ccccc2-c2c(n(C)c3ccccc23)C1=O	-40.3% (active)	-11%	-29.3%
COc1ccc(S(=O)(=O)N2CCCCN3[C@H](CO)[C@@H](c4ccc(C#CC(C)C)cc4)[C@H]3C2)cc1	-31.7% (active)	-3.69%	-28%
CCC(=O)N1[C@H](C(=O)NCc2ccc(F)cc2)[C@@H](CO)[C@@H]2Cn3c(ccc(C4=CCCCC4)c3=O)[C@@H]21	2.81% (inactive)	-5.8%	8.61%
CC(C)[C@@H]1COCc2cn(nn2)CC[C@@H](C)C(=O)N1	-4.81% (inactive)	-0.475%	-4.34%
Cc1noc(C)c1NC(=O)N[C@@H]1C=C[C@H](CC(=O)N2CCCCC2)O[C@H]1CO	5.84% (inactive)	1.64%	4.2%
C[C@H](CO)N1C[C@H](C)[C@H](CN(C)C(=O)CCN(C)C)OCc2ccccc2-c2c(n(C)c3ccccc23)C1=O	0.0892% (inactive)	6.32%	-6.23%
COc1ccccc1C#Cc1cnc2c(c1)C(=O)N([C@@H](C)CO)C[C@@H](C)[C@H](CN(C)C(=O)CN(C)C)O2	-1.64% (inactive)	-4.12%	2.47%
CN1[C@@H]2c3ccc(-c4ccc(F)cc4)c(=O)n3C[C@H]1[C@H](CO)[C@H]2C(=O)NC1CCC1	6.4% (inactive)	-1.88%	8.27%
O=C(C[C@@H]1CC[C@@H]2[C@H](COC[C@H](O)CN2S(=O)(=O)c2ccc(F)cc2)O1)NCc1ccc(Cl)c(Cl)c1	-7.18% (inactive)	-12.4%	5.22%
C/C=C/c1ccc([C@H]2[C@@H](CO)N(C(=O)CN(C)C)C23CN(C(=O)C2CCCC2)C3)cc1	-0.233% (inactive)	-6.7%	6.47%
COc1ccc2c3c([nH]c2c1)[C@@H](CO)N(Cc1cc(F)ccc1F)CC31CN(C(=O)C2CCC2)C1	-77.2% (active)	-43.6%	-33.6%
O=C(C[C@@H]1CC[C@@H](NC(=O)Nc2ccc(F)cc2)[C@@H](CO)O1)NCCN1CCCC1	3.27% (inactive)	-1.07%	4.34%
COc1ccc2c3c(n(C)c2c1)[C@H](CO)N(Cc1ccc(F)cc1)CC31CCN(C)CC1	-2.1% (inactive)	0.744%	-2.85%
O=C(C1CCCC1)N1CC2(C1)[C@H](c1ccccc1)[C@H](CO)N2CCC(F)(F)F	-0.604% (inactive)	2.75%	-3.36%
O=C(c1ccncc1)N1CC2(C1)[C@@H](c1ccccc1)[C@H](CO)N2C(=O)c1ccncc1	9.03% (inactive)	0.77%	8.26%
